The source of these data is PubChem BioAssay (Tox21).

Where “and” joins values, the source holds several entries; their conditions need not be identical. Equal entries are not always repeated. Results filed as inconclusive are left out. Where a call stands in place of a potency, no number is given. Some structures have more than one record in an assay (separate samples or runs), and their calls can disagree. Calls of active or inactive are those of the source. The call rests on the fitted dose curve; in most records, active means well fitted curve in the direction sought with a large enough effect in the repeat runs; inconclusive means weak or mixed curves; inactive means no such curve, though single readings can be large; an effect the other way counts as inactive or inconclusive.
Potency means the concentration at half of the fitted maximal effect.

One experiment can be described thus: qHTS assay to identify small molecule agonists of the RXR signaling pathway - cell viability counter screen (AID 1159529). Further: nearly all actives have a fitted effect of over 50% in size. To be noted: RXR-alpha-bla HEK293T viability, CellTiter-Glo, 16 h; series mostly up to 76.8 µM. In a few lines:
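HEK 293T RXRa-bla cells, 2% CS-FBS; 5 h settle; cpd 16 h 37 C, 5% CO2; CellTiter-Glo 30 min RT, luminescence. Tetraoctyl ammonium bromide as positive control.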
Turning to `ClCc1ccccn1`, the Potency result is “inactive”. With `CCN(CC)C(=O)C(C)Oc1cccc2ccccc12` (stereo not drawn), the Potency result is “inactive”.

As for `c1ccc(C2CO2)cc1` (stereo not drawn), the Potency result is “inactive”. Turning to `CCCCCCCC[N+](C)(CCCCCCCC)CCCCCCCC`, the Potency is 346 nM (active) and 15.5 µM (active) and 6.16 µM (active). Turning to `CCC[CH2][Sn]([Cl])([CH2]CCC)[CH2]CCC`, the Potency was 1.1 µM (active). Take `CCC[CH2][Sn]([Cl])([Cl])[CH2]CCC`: the Potency was 1.76 µM (active) and 3.09 µM (active). Turning to `Cl`, the Potency result was “inactive”. Consider `C[N+](C)(C)CC(=O)[O-]`, for which the Potency result is “inactive”. Regarding `O=C(O)CF`, the Potency entry was “inactive”. The same measure, in the same setting: the result for `CCOP(=O)(O)OCC` (tested in a mixture with another compound) reads “inactive and 17.2 µM (active)”; that for `CC1(C)C(C(=O)OC(C#N)c2cccc(Oc3ccccc3)c2)C1(C)C` (stereo not drawn), “inactive”. Regarding `COP(=S)(OC)SCn1nnc2ccccc2c1=O`, the Potency result is “inactive”. For `COc1ccc(C=O)cc1OC`, the Potency result was “inactive”.

Turning to `CCNc1nc(Cl)nc(NC(C)(C)C#N)n1`, the Potency result was “inactive”.

Another experiment is described as follows: qHTS assay to identify small molecule antagonists of the retinoid acid receptor (RAR) signaling pathway - cell viability counter screen (AID 1159551). Further: nearly all actives have a fitted effect of over 35% in size. As to conditions: C3RL4 cells viability, ATP luminescence (CellTiter-Glo), 6 h; series mostly up to 92.4 µM. In a few lines:
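Following overnight attachment, C3RL4 reporter cells received DMSO-dissolved compounds and then retinol (1 uM final). Six hours later at 37 C, ATP content was measured by CellTiter-Glo luminescence.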
As to `COc1ccc(O)c(C(C)(C)C)c1`, the Potency entry was “inactive”. Still for that read-out and setting: the result for `Cc1ccc([N+](=O)[O-])cc1` reads “inactive”; that for `CCNCC`, “inactive”. Same read-out and setting: the result for `O=C1CCCO1` reads “inactive”; that for `CN(C)c1nc(=O)n(C2CCCCC2)c(=O)n1C`, “inactive”. As for `CS(=O)(=O)NC(=O)c1cc(Oc2ccc(C(F)(F)F)cc2Cl)ccc1[N+](=O)[O-]`, the Potency result is “inactive”. As for `C[C@]12CC[C@H]3[C@@H](CCC4=CC(=O)CC[C@@H]43)[C@@H]1CC[C@@H]2O`, the Potency entry is “inactive”.

With `O=C1C(Cl)=C(Cl)C(=O)c2ccccc21`, the Potency is 21.8 µM (active) and 24.3 µM (active). On to `ClCC(Cl)CCl`, for which the Potency result was “inactive”. The same measure, in the same setting: the result for `COP(=S)(OC)Oc1ccc(S(=O)(=O)N(C)C)cc1` reads “inactive”; that for `CC(C)(C#N)N=NC(C)(C)C#N`, “inactive”; that for `CC(C)(c1ccccc1)c1ccc(O)c(C(C)(C)c2ccccc2)c1`, 54 µM (active) and 61.1 µM (active). On the same count and under the same terms, the result for `O=[N+]([O-])/N=C1\NCCN1Cc1ccc(Cl)nc1` reads “inactive”; that for `N#Cc1cccnc1`, “inactive”.

Regarding `[Cl-].[Cl-].[Cl-].[Fe+3]`, the Potency entry was “inactive”. The same measure, in the same setting: the result for `Clc1cccc(C(Cl)(Cl)Cl)n1` reads “inactive”; that for `CC(O)CN(CC(C)O)CC(C)O` (stereo not drawn), “inactive”.

On to `COc1ccc(CO)cc1`, for which the Potency result was “inactive”. Same read-out and setting: the value for `CC(C)(c1ccc(OCC2CO2)cc1)c1ccc(OCC2CO2)cc1` (stereo not drawn) was “inactive”.

With `COP(=O)(NC(C)=O)SC` (stereo not drawn), the Potency entry is “inactive”.

For `CCCCOC(=O)COC(=O)c1ccccc1C(=O)OCCCC`, the Potency entry was “inactive”. Still for that read-out and setting: the value for `CC[n+]1c(-c2ccccc2)c2cc(N)ccc2c2ccc(N)cc21` was “inactive”. The same measure, in the same setting: the result for `ClCc1ccccn1` reads “inactive”; that for `CCN(CC)C(=O)C(C)Oc1cccc2ccccc12` (stereo not drawn), “inactive”. Regarding `c1ccc(C2CO2)cc1` (stereo not drawn), the Potency entry was “inactive”.

With `CCCCCCCC[N+](C)(CCCCCCCC)CCCCCCCC`, the Potency was 27.3 µM (active) and 61.2 µM (active). Still for that read-out and setting: the result for `CCC[CH2][Sn]([Cl])([CH2]CCC)[CH2]CCC` reads 3.86 µM (active) and 8.63 µM (active); that for `CCC[CH2][Sn]([Cl])([Cl])[CH2]CCC`, 13.9 µM (active) and 27.3 µM (active); that for `Cl`, “inactive”.

Turning to `C[N+](C)(C)CC(=O)[O-]`, the Potency entry is “inactive”.

In the case of `O=C(O)CF`, the Potency entry is “inactive”.

As to `CCOP(=O)(O)OCC` (tested in a mixture with another compound), the Potency entry is “inactive and 60.6 µM (active)”. On to `CC1(C)C(C(=O)OC(C#N)c2cccc(Oc3ccccc3)c2)C1(C)C` (stereo not drawn), for which the Potency entry is “inactive”.

Take `COP(=S)(OC)SCn1nnc2ccccc2c1=O`: the Potency entry was “inactive”. Still for that read-out and setting: the result for `COc1ccc(C=O)cc1OC` reads “inactive”; that for `CCNc1nc(Cl)nc(NC(C)(C)C#N)n1`, “inactive”.

Another experiment is described as follows: qHTS assay to identify small molecule antagonists of the retinoic acid receptor (RAR) signaling pathway (AID 1159552; further: nearly all actives have a fitted effect of over 50% in size). As to conditions: C3RL4 RARE luciferase reporter, retinol-stimulated, 6 h; series mostly up to 92.4 µM. A digest of the protocol:
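Cells of the C3RL4 line were seeded, incubated overnight, then dosed with compounds in DMSO followed immediately by retinol (1 uM final). Six hours later luciferase detection reagent went in; signal was measured after 30 min at RT.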
In the case of `COc1ccc(O)c(C(C)(C)C)c1`, the Potency entry is “inactive”. Same read-out and setting: the value for `O=C1CCCO1` was “inactive”; that for `CS(=O)(=O)NC(=O)c1cc(Oc2ccc(C(F)(F)F)cc2Cl)ccc1[N+](=O)[O-]` was “inactive”. Same read-out and setting: the value for `C[C@]12CC[C@H]3[C@@H](CCC4=CC(=O)CC[C@@H]43)[C@@H]1CC[C@@H]2O` was 48.1 µM (active). Consider `O=C1C(Cl)=C(Cl)C(=O)c2ccccc21`, for which the Potency is 21.8 µM (active) and 19.3 µM (active).

Consider `ClCC(Cl)CCl`, for which the Potency entry was “inactive”. Still for that read-out and setting: the value for `COP(=S)(OC)Oc1ccc(S(=O)(=O)N(C)C)cc1` was “inactive”; that for `CC(C)(C#N)N=NC(C)(C)C#N` was “inactive”; that for `CC(C)(c1ccccc1)c1ccc(O)c(C(C)(C)c2ccccc2)c1` was 27.1 µM (active) and 27.3 µM (active).

On to `O=[N+]([O-])/N=C1\NCCN1Cc1ccc(Cl)nc1`, for which the Potency result is “inactive”. Still for that read-out and setting: the result for `CC(O)CN(CC(C)O)CC(C)O` (stereo not drawn) reads “inactive”; that for `CC(C)(c1ccc(OCC2CO2)cc1)c1ccc(OCC2CO2)cc1` (stereo not drawn), “inactive”. `CCCCOC(=O)COC(=O)c1ccccc1C(=O)OCCCC`: the Potency entry is “inactive”. `CCCCCCCC[N+](C)(CCCCCCCC)CCCCCCCC`: the Potency is 4.85 µM (active) and 9.7 µM (active) and 13.7 µM (active). Still for that read-out and setting: the result for `CCC[CH2][Sn]([Cl])([Cl])[CH2]CCC` reads 310 nM (active) and 344 nM (active).

As for `CC1(C)C(C(=O)OC(C#N)c2cccc(Oc3ccccc3)c2)C1(C)C` (stereo not drawn), the Potency entry is “inactive”.

Regarding `COP(=S)(OC)SCn1nnc2ccccc2c1=O`, the Potency is 60 µM (active).

Consider `COc1ccc(C=O)cc1OC`, for which the Potency result is “inactive”.
